Experiment [1] has as its target Cytochrome P450 1A2 (Homo sapiens) (UniProt P05177). Nature of the experiment: p450-cyp1a2 (AID 410; calls by dose curve; also: potency is read from the fitted curve at half-maximal effect). The gist of the method: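 Luminescent readout of luciferin formed from Luciferin-ME by human CYP1A2; data normalized against complete inhibition by 57 uM furafylline. Enzyme 20nM, substrate 100uM at Km, 100mM KPO4 buffer, 60 min reaction at room temperature.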
The target of experiment [2] is Glucocorticoid receptor (Homo sapiens) (UniProt P04150). The experiment can be described thus: GR-GFP Redistribution (AID 450;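 active = compounds whose dose series gives a full or clear partial fitted curve of increased nuclear translocation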; also: potency is read from the fitted curve at half-maximal effect). The following applies: U2OS GR-GFP nuclear translocation, laser cytometry, 2 h.
Sequence of Glucocorticoid receptor (Homo sapiens) (P04150 whole entry, looked up): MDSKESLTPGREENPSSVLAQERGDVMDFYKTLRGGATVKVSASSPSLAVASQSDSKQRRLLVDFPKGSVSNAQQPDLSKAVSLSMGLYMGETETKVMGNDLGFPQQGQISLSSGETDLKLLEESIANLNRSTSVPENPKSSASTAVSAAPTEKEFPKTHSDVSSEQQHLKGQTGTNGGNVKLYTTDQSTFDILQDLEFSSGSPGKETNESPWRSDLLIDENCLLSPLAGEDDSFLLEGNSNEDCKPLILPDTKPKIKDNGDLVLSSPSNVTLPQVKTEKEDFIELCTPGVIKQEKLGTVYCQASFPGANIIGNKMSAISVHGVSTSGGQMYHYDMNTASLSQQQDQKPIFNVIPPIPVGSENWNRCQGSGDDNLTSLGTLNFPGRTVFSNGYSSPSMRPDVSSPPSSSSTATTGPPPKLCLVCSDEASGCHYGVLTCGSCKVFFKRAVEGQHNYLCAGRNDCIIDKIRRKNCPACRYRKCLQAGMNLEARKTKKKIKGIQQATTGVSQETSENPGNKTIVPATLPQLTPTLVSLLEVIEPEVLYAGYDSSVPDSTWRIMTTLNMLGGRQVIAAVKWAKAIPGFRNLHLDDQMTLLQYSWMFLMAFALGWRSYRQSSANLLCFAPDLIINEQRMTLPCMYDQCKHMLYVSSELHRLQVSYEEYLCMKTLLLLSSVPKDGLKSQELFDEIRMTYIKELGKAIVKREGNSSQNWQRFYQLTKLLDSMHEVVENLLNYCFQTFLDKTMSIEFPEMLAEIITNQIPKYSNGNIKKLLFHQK
Experiment [3] has the same target. Nature of the experiment: GR-EFC Redistribution (AID 451; calls by dose curve; also: potency is read from the fitted curve at half-maximal effect). The conditions noted are these: CHO-K1 GR-EFC translocation, beta-gal luminescence, 2 h. The essentials:
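CHO-K1 cells stably expressing nuclear-localized β-gal enzyme acceptor and GR fused C-terminally to the enzyme donor fragment; ligand-driven nuclear translocation restores β-gal by complementation. Compounds titrated up to 46 uM final, 2 h at 37 °C; luminescence read.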

The target in experiment [4] is Mitogen-activated protein kinase 10 (Mus musculus) (UniProt Q61831). The experiment can be described thus: JNK3 AlphaScreen Assay (AID 530; active = well fitted curve in either direction with a large enough effect, not every such curve was filed as active;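 also: kinase came from lysate of stimulated human HepG2 cells; signal reports phosphorylation of biotinylated GST-cJun 1-79 at Ser73 with 10 µM ATP; % is scaled to controls: 0 for no effect and ±100 for the full control effect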). The essentials: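 Inhibitors reduce antibody binding to phosphorylated biotin-cJun, lowering AlphaScreen luminescence. Lysates from HepG2 cells pre-activated by IL-1beta plus TNF-alpha supplied JNK3; compounds were titrated.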

In experiment [5] the target is 3',5'-cyclic-AMP phosphodiesterase 4B (Homo sapiens) (UniProt Q07343). Nature of the experiment: qHTS Assay for Inhibitors of PDE-IV (AID 607; active = well fitted activation curve with a large enough effect in the main read-out, with a control signal flat, not every such curve was filed as active; also: % of control where 0% means no effect). The essentials: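 HEK293 ACTOne cells with CNG channel (1000/well), endogenous PDE4; membrane potential dye, compounds up to 22.9 uM final. Fluorescence Ex 535/Em 590; RO 20-1724 (100 uM final) as reference.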
Sequence of 3',5'-cyclic-AMP phosphodiesterase 4B (Homo sapiens) (Q07343 whole entry, looked up): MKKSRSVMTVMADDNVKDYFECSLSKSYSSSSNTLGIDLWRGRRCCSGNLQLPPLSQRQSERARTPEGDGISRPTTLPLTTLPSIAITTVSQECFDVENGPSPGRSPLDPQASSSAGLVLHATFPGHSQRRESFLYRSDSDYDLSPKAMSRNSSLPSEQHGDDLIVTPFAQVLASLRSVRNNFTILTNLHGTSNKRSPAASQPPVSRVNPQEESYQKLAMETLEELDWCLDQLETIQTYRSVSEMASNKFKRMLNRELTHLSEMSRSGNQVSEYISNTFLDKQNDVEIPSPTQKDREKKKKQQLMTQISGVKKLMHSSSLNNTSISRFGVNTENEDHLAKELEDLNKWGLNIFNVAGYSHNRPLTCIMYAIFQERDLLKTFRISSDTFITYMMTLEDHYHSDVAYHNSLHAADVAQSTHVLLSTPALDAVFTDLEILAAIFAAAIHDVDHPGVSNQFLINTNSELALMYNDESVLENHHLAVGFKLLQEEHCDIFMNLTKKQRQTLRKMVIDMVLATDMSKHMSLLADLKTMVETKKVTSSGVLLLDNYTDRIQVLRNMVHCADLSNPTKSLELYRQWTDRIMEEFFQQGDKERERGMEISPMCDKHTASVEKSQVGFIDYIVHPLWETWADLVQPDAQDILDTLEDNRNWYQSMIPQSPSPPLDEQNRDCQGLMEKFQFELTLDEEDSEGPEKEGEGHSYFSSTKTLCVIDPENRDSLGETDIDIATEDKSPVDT
For experiment [6], the target named is Cytochrome P450 2C9 (Homo sapiens) (UniProt P11712). The experiment can be described thus: qHTS Assay for Inhibitors and Substrates of Cytochrome P450 2C9 (AID 883). Also: potency is read from the fitted curve at half-maximal effect; nearly all actives have a fitted effect of over 60% in size. The gist of the method:
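CYP2C9 deoxyluciferin hydroxylation, 37C, 60 min with NADPH regeneration; 10nM enzyme, 100uM Luciferin-H (KM). Glo detection reagent stopped reaction; luminescence normalized to sulphaphenazole (57uM) full inhibition.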

Experiment [7] addresses Cytochrome P450 2C19 (Homo sapiens) (UniProt P33261). The experiment can be described thus: qHTS Assay for Inhibitors and Substrates of Cytochrome P450 2C19 (AID 899). Also: potency is read from the fitted curve at half-maximal effect; nearly all actives have a fitted effect of over 60% in size. The gist of the method:
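In 50mM KPO4, the reaction held 5nM enzyme and KM-level (10uM) Luciferin-H EGE; it ran 60 min at 37C after NADPH regeneration and a 10 min compound preincubation. Luminescence values were scaled to 57uM ketoconazole as complete inhibition.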

The target in experiment [8] is DNA dC->dU-editing enzyme APOBEC-3G (Homo sapiens) (UniProt Q9HC16). Nature of the experiment: qHTS for inhibitors of Vif-A3G interactions: Validation (AID 588379). Also: 0% is about no effect. The essentials:
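HeLa cells stably expressing Vif and A3G-eYFP, 700 cells/well, incubated overnight at 37 deg C, then exposed to compound overnight at 37 deg C. Inhibition of Vif-mediated degradation read as increased yellow fluorescence (Ex 488/Em 500-530) by laser-scanning cytometry.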

Experiment [9] is described as follows: P-glycoprotein substrates identified in KB-8-5-11 adenocarcinoma cell line, qHTS therapeutic library screen (AID 1346987). Also: nearly all actives have a fitted effect of over 65% in size. Also: potency is read from the fitted curve at half-maximal effect. The essentials:
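Steps: plate 500 KB-8-5-11 cells/well in DMEM + 10% FCS (colchicine removed); pin compounds in dose-response; incubate 72 h, 37 degree C, 5% CO2; add CellTiter-Glo, 5 min; read luminescence.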

The test system of experiment [10] is Zika virus NS2B-NS3 protease. The experiment can be described thus: Primary screen GU AMC qHTS for Zika virus inhibitors (AID 1347154).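 Also: 0% = no-inhibitor control and -100% = no-enzyme control; nearly all actives have a fitted effect of over 70% in size.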 The gist of the method:
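Unlinked Zika NS2B hydrophilic domain/NS3 protease domain noncovalent complex (25 nM final) in 10 mM Tris-HCl pH 8.0, 0.01% Tween 20, with AMC peptide substrate. Fluorescence (ex 340, em 450 nm) change over 15 min, room temperature; percent inhibition fitted to 4-parameter Hill equation.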

Experiment [11] is described as follows: Primary qHTS for small molecule stabilizers of the endoplasmic reticulum resident proteome: Secreted ER Calcium Modulated Protein (SERCaMP) assay (AID 1508630). Also: % is scaled to controls: 0 for no effect and ±100 for the full control effect. The gist of the method:
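GLuc-SERCaMP-expressing SH-SY5Y cells, pretreated 16 h with compound, are challenged with thapsigargin to empty ER calcium stores; after 4 h, coelenterazine is added directly to the medium and luminescence is imaged.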

Experiment [12] is described as follows: Primary qHTS for inhibitors of nuclear receptor binding SET domain protein 2 (NSD2) in an isogenic RCH-ACV NSD2 p.E1099K mutant (9B) (AID 1645876). Also: nearly all actives have a fitted effect of over 70% in size. Also: potency is read from the fitted curve at half-maximal effect.
Experiment [13] in a line: Primary qHTS for inhibitors of nuclear receptor binding SET domain protein 2 (NSD2) in an RCH-ACV wild type WT cells (2C) (AID 1645877). Also: nearly all actives have a fitted effect of over 70% in size. Also: potency is read from the fitted curve at half-maximal effect.
Experiment [14] addresses Glutathione peroxidase 1 (Homo sapiens) (UniProt P07203). Nature of the experiment: Primary qHTS Assay for Inhibitors of Recombinant Selenoprotein Glutathione Peroxidase 1 (GPX1) (AID 1845191). Also: nearly all actives have a fitted effect of over 65% in size. The essentials: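 Recombinant GPX1 (10 nM final) was preincubated with compound for 30 min at room temperature, then reacted with 1 mM GSH, 0.5 mM CHP, 0.5 mM NADPH and 100 nM glutathione reductase; NADPH fluorescence (340/450 nm) was read at 0 and 15 min.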

Experiment [15] deals with Phospholipid hydroperoxide glutathione peroxidase GPX4 (Homo sapiens) (UniProt P36969). Nature of the experiment: Primary qHTS Assay for Inhibitors of Recombinant Selenoprotein Glutathione Peroxidase 4 (GPX4) (AID 1845192). Also: % is scaled to controls: 0 for no effect and ±100 for the full control effect; nearly all actives have a fitted effect of over 65% in size. The following applies: outcome: dose series up to 50 µM unless noted. The gist of the method: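 GR-coupled readout: 100 nM GR, 1 mM GSH, 0.5 mM NADPH; NADPH fluorescence (ex 340/em 450 nm) read at t=0 and after 15 min RT. GPX4 200 nM, preincubated 30 min with compound; substrate 0.5 mM CHP.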
Sequence of Phospholipid hydroperoxide glutathione peroxidase GPX4 (Homo sapiens) (P36969 whole entry, looked up): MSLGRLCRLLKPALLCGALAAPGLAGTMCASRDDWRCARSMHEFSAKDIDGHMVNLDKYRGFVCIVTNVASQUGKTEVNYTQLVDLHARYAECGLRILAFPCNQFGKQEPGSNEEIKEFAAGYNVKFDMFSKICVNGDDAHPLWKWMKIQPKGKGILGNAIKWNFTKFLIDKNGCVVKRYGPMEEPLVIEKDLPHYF

The nature of experiment [16]: qHTS drug screen for cell cycle checkpoint inhibitors in PARPi-resistant BRCA-mutant ovarian cancer cell lines. (AID 1963452; calls by dose curve). The following applies: PEO1/OlaR viability, CellTiter-Glo luminescence, 96 h, stronger effect = lower value. The essentials: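 PEO1, PEO4 and PEO1/OlaR ovarian cancer cells, 600 per well, exposed 96 h at 37C to a dilution series. Viability read by CellTiter-Glo luminescence, normalized to DMSO and empty wells; activity summarized as Z-AUC.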

A short description of experiment [17]: qHTS assay to identify inhibitors of the type 1 interferon - major histocompatibility complex class I in skeletal muscle: Counter screen cell viability and HiBit confirmation (AID 1347412). Also: % is scaled to controls: 0 for no effect and ±100 for the full control effect; nearly all actives have a fitted effect of over 60% in size. The following applies: iHSKM muscle cells + IFN-b, HiBiT or CellTiter-Glo, 24 h, at 45.9 µM (top of the series). The gist of the method:
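Myoblasts (C25cl48, HLA-B HiBiT) seeded in medium without dexamethasone, IFN-b 4 ng/ml added except unstimulated columns; 1 hr later compounds pinned (12-pt 1:3, top 46 uM final). Incubated 24 hrs, lysed 10 min, luminescence measured.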

Records with an inconclusive call do not appear. Active and inactive are the calls of the source. Unless noted, calls follow the shape of the dose curve; as a rule, active = well fitted curve in the direction sought with a large enough effect; inconclusive = small, poorly fitted or top-dose-only effect, or another doubt; inactive = no such curve, though single readings can be large; an effect the other way counts as inactive or inconclusive.

Potency, Z-AUC and activity change, negative = inhibition data for four compounds are collected here from PubChem BioAssay (NCATS).

Sequence of Glutathione peroxidase 1 (Homo sapiens) (P07203 whole entry, looked up): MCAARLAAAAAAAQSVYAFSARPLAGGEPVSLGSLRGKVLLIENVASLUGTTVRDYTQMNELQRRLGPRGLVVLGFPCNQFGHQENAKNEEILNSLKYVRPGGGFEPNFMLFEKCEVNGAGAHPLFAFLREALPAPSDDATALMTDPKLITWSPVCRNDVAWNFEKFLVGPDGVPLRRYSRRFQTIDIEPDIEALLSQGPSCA
Sequence of Cytochrome P450 1A2 (Homo sapiens) (P05177 whole entry, looked up): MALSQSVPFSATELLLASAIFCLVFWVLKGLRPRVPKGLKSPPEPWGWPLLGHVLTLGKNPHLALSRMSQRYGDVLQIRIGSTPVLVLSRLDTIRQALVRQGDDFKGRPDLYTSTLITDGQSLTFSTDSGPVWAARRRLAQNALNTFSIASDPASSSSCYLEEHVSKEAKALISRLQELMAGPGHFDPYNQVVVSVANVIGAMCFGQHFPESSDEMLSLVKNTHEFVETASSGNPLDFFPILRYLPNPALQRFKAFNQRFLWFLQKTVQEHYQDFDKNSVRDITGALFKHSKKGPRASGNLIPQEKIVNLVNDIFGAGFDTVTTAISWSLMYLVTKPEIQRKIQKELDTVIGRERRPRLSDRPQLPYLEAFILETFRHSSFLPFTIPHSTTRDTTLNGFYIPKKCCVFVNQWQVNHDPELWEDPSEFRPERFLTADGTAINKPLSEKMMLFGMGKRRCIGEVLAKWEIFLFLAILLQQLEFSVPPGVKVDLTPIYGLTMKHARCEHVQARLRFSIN
Sequence of Cytochrome P450 2C19 (Homo sapiens) (P33261 whole entry, looked up): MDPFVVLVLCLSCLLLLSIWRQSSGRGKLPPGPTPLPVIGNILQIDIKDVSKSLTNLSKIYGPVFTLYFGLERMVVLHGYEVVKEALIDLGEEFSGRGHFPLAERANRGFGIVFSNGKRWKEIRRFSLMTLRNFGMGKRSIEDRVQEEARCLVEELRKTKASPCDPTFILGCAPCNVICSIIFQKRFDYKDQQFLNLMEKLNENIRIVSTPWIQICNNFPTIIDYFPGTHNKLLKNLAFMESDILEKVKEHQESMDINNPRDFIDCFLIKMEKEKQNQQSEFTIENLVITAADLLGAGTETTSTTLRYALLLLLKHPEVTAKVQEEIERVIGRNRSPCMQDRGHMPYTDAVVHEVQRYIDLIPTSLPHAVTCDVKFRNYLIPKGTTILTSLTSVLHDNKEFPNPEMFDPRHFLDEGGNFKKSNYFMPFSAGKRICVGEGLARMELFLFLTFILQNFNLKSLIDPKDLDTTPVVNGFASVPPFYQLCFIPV
Sequence of DNA dC->dU-editing enzyme APOBEC-3G (Homo sapiens) (Q9HC16 whole entry, looked up): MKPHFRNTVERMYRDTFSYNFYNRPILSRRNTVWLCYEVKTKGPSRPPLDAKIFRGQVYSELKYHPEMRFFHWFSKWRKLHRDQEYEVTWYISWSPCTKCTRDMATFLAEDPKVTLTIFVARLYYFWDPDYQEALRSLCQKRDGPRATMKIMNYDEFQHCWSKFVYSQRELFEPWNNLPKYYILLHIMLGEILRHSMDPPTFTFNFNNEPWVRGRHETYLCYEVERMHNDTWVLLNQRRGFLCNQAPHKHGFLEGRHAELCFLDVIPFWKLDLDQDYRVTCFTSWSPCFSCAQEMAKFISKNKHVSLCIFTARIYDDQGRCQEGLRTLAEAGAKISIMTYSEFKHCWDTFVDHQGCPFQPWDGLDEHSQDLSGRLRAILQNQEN
Sequence of Cytochrome P450 2C9 (Homo sapiens) (P11712 whole entry, looked up): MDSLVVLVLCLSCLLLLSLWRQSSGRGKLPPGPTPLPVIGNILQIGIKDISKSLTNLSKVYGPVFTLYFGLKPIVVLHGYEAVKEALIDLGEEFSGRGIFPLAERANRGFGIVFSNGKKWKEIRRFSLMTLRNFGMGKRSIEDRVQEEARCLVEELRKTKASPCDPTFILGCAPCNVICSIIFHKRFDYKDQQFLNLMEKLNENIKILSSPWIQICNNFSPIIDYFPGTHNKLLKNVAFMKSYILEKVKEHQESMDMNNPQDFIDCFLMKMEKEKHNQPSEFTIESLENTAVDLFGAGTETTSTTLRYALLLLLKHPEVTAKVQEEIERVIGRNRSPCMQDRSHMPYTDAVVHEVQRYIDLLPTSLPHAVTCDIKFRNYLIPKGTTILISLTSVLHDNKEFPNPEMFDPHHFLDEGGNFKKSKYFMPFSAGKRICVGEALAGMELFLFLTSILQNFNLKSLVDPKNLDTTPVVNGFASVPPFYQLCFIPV

Consider `Nc1[nH]nc2nc3ccccc3nc12`, for which the Potency was 0.316 µM (active) in experiment [1]; > 46 µM (inactive) in [2]; > 46 µM (inactive) in experiment [3]; 2 µM (active) in experiment [6]; 0.631 µM (active) in [7]. In addition, the Potency entry in experiment [4], in experiment [5], in [8], in experiment [9], in experiment [10] and in experiment [11] was “inactive” throughout. The Potency entry in [12], in [13] and in [14] was “inactive” in each case.

For `CCCCCCCCCCC(O)C1C=CC2C(=O)N(c3ccccc3)C(=O)C2N1Nc1ccc([N+](=O)[O-])cc1` (configuration not stated), the Potency result in [9] and in experiment [14] was “inactive” in each case.

As for `NS(=O)(=O)c1ccc(N=Nc2c(O)[nH]c3ccc(Br)cc23)cc1`, the Potency in experiment [9] is 11.6 µM (active).

As to `Nc1ncnc(Nc2ccc(OCc3ccccc3)c(Cl)c2)c1/C=N/OCCN1CCOCC1`, the Potency in experiment [9] is 16.4 µM (active); in [12] it was 16.6 µM (active); in [13], 8.33 µM (active). The Potency result in [14] and in experiment [15] was “inactive” throughout. In addition, the Z-AUC in experiment [16] is -0.0964 (inactive); in experiment [16] (measured here: PEO1 parental Z-AUC), 0.0883; in experiment [16] (measured here: PEO4 Z-AUC), -0.311. Also, the activity change, negative = inhibition in experiment [17] (HiBiT) was -8.78% (inactive); in experiment [17] (Viability), 12.2% (inactive).
